Assay results: PubChem BioAssay (NCI)
The panel holds about 79,000 compounds, 15% with a hit somewhere; the sample as a whole holds those more often. Active and inactive are the calls of the source. Cut-off read from the data, not from the text of the source: active = growth inhibition above about 70%; inactive = the rest.

Legend:
[1] = NCI Yeast Anticancer Drug Screen. Data for the rad52 strain (AID 147);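 note: 0% = growth of vehicle-treated control cultures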; settings: S. cerevisiae rad52 mutant growth inhibition, stronger effect = higher value
How it was run: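 Read-out: growth inhibition versus vehicle-treated controls. Cells were a DNA repair-deficient yeast strain treated with compounds.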

[2] = NCI Yeast Anticancer Drug Screen. Data for the wt1 strain (AID 149);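 note: 0% = growth of vehicle-treated wt1 cultures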; settings: S. cerevisiae wt1 strain (SPY 50644) growth inhibition, stronger effect = higher value
How it was run: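 Readout: yeast growth inhibition, normalised to vehicle controls, in the wt1 strain exposed to test compounds.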

[3] = NCI Yeast Anticancer Drug Screen. Data for the rad50EPP+ strain (AID 151);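 note: 0% = growth of vehicle-treated control cultures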; settings: S. cerevisiae rad50 mutant strain, stronger effect = higher value
How it was run: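 Growth inhibition read against vehicle controls in rad50EPP+ yeast, a strain altered in DNA damage repair, after compound exposure.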

[4] = NCI Yeast Anticancer Drug Screen. Data for the mgt1 strain (AID 153); settings: S. cerevisiae mgt1 mutant growth inhibition, stronger effect = higher value
How it was run: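 mgt1 yeast grown with test compound; read-out is growth inhibition versus vehicle-treated cultures.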

[5] = NCI Yeast Anticancer Drug Screen. Data for the rad50 strain (AID 155);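 note: 0% = growth of vehicle-only cultures of the same strain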; settings: S. cerevisiae rad50 strain growth inhibition, stronger effect = higher value
How it was run: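 Compounds were tested on a yeast strain with an engineered DNA damage repair alteration; the reported value is growth inhibition normalised to vehicle treatment.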

[6] = NCI Yeast Anticancer Drug Screen. Data for the mec2-1 strain (AID 157); settings: S. cerevisiae mec2-1 strain, stronger effect = higher value
How it was run: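 Yeast mec2-1 mutant treated with compound. Readout: growth inhibition vs vehicle controls.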

[7] = NCI Yeast Anticancer Drug Screen. Data for the rad14 strain (AID 159);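 note: 0% = growth of vehicle-treated control cultures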; settings: S. cerevisiae rad14 strain growth inhibition, stronger effect = higher value
How it was run: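 Compound-treated yeast with a defined DNA-repair lesion; growth inhibition normalised to vehicle-treated cultures.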

[8] = NCI Yeast Anticancer Drug Screen. Data for the sgs1 mgt1 strain (AID 161);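 note: 0% = growth of cultures given vehicle only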; settings: S. cerevisiae sgs1 mgt1 strain, stronger effect = higher value
How it was run: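 Mutant yeast exposed to compound; growth scored against vehicle-only wells.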

[9] = NCI Yeast Anticancer Drug Screen. Data for the CLN2oe strain (AID 163);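 note: 0% = growth of vehicle-only control cultures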; settings: S. cerevisiae CLN2oe strain, stronger effect = higher value
How it was run: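 Read-out: yeast growth inhibition, expressed relative to vehicle-only controls. The strain bears an engineered cell-cycle alteration.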

[10] = NCI Yeast Anticancer Drug Screen. Data for the cln2 rad14 strain (AID 165);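 note: 0% = growth equal to vehicle treated cultures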; settings: S. cerevisiae cln2 rad14 strain, stronger effect = higher value
How it was run: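 cln2 rad14 yeast strain; compound exposure; growth inhibition read vs vehicle controls.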

[11] = NCI Yeast Anticancer Drug Screen. Data for the bub3 strain (AID 167); settings: S. cerevisiae bub3 mutant strain, stronger effect = higher value
How it was run: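 Growth of a checkpoint-deficient yeast mutant is measured after compound exposure. Values represent inhibition relative to vehicle.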

[12] = NCI Yeast Anticancer Drug Screen. Data for the wt2 strain (AID 169);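 note: 0% = growth of vehicle-treated yeast cultures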; settings: S. cerevisiae wt2 strain growth inhibition, stronger effect = higher value
How it was run: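 Read-out: growth inhibition versus vehicle-treated control cultures after compound exposure of the yeast strain.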

[13] = NCI Yeast Anticancer Drug Screen. Data for the mlh1 strain (AID 171);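 note: 0% = growth of vehicle-treated control cultures of the same strain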; settings: S. cerevisiae mlh1 strain growth inhibition, stronger effect = higher value
How it was run: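 Read-out: growth inhibition versus vehicle controls. Strain: engineered yeast with a defined DNA repair or cell cycle defect, compound-treated.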

[14] = NCI Yeast Anticancer Drug Screen. Data for the sgs1 strain (AID 173);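 note: 0% = growth of vehicle-only control cultures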; settings: S. cerevisiae sgs1 mutant, stronger effect = higher value
How it was run: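 Read-out: yeast growth inhibition relative to vehicle controls, following compound exposure of a strain with a defined DNA repair/cell cycle alteration.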

[15] = NCI Yeast Anticancer Drug Screen. Data for the mlh1 rad18 strain (AID 175); settings: S. cerevisiae mlh1 rad18 strain growth inhibition, stronger effect = higher value
How it was run: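 Yeast w/ defined DNA-repair lesions; compound exposure; growth vs vehicle controls → % inhibition.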

[16] = NCI Yeast Anticancer Drug Screen. Data for the rad18 strain (AID 177); settings: S. cerevisiae rad18 mutant growth inhibition, stronger effect = higher value
How it was run: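 Readout: growth inhibition vs vehicle controls. Cells: genetically altered yeast strain, DNA repair defect.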

[17] = at 5.0 µM (retest, dose inferred, filed as 0.5)
[18] = at 50.0 µM (retest, dose inferred, filed as 5.0)

Measured: growth inhibition

O=C(CC(=O)n1nc(-c2ccccc2)c(N=Nc2ccc(Cl)cc2)c1-c1ccccc1)Nc1cccc(Cl)c1
inactive: [1]; at 1.2 µM -4% | [1]; at 3.7 µM -1% | [1]; at 11.0 µM 1% | [1]; at 33.0 µM 0% | [1]; at 100.0 µM 0% | [2]; at 1.2 µM -2% | [2]; at 3.7 µM -3% | [2]; at 11.0 µM -5% | [2]; at 33.0 µM -4% | [2]; at 100.0 µM -5% | [3]; at 1.2 µM 1% | [3]; at 3.7 µM 8% | [3]; at 11.0 µM 14% | [3]; at 33.0 µM 26% | [3]; at 100.0 µM 29% | [4]; at 1.2 µM -5% | [4]; at 3.7 µM -5% | [4]; at 11.0 µM -7% | [4]; at 33.0 µM -4% | [4]; at 100.0 µM -6% | [5]; at 1.2 µM -2% | [5]; at 3.7 µM 1% | [5]; [17] 7% | [5]; at 11.0 µM 0% | [5]; at 33.0 µM 2% | [5]; [18] -3% | [5]; at 50.0 µM 48.1% | [5]; at 100.0 µM 2% | [6]; at 1.2 µM -4% | [6]; at 3.7 µM -4% | [6]; [17] -4% | [6]; at 11.0 µM -2% | [6]; at 33.0 µM -3% | [6]; [18] -19% | [6]; at 50.0 µM 46% | [6]; at 100.0 µM -4% | [7]; at 1.2 µM -4% | [7]; at 3.7 µM -3% | [7]; at 11.0 µM -2% | [7]; at 33.0 µM -1% | [7]; at 100.0 µM 1% | [8]; [17] 0% | [8]; [18] 2% | [9]; at 1.2 µM -8% | [9]; at 3.7 µM -10% | [9]; at 11.0 µM -10% | [9]; at 33.0 µM -11% | [9]; at 100.0 µM -15% | [10]; [17] 2% | [10]; [18] 15% | [10]; at 50.0 µM 31.6% | [11]; at 1.2 µM 27% | [11]; at 3.7 µM 28% | [11]; [17] 8% | [11]; at 11.0 µM 34% | [11]; at 33.0 µM 45% | [11]; at 100.0 µM 51% | [12]; at 1.2 µM -3% | [12]; at 3.7 µM -3% | [12]; at 11.0 µM -3% | [12]; at 33.0 µM -5% | [12]; at 100.0 µM -5% | [13]; at 1.2 µM -5% | [13]; at 3.7 µM -2% | [13]; at 11.0 µM -2% | [13]; at 33.0 µM -4% | [13]; at 100.0 µM -6% | [14]; at 1.2 µM -4% | [14]; at 3.7 µM -2% | [14]; at 11.0 µM 1% | [14]; at 33.0 µM 0% | [14]; at 100.0 µM 1% | [15]; [17] -5% | [15]; [18] 17% | [15]; at 50.0 µM 57.1% | [16]; at 1.2 µM -4% | [16]; at 3.7 µM -4% | [16]; at 11.0 µM -1% | [16]; at 33.0 µM 1% | [16]; at 100.0 µM 0%
active: [8]; at 50.0 µM 73.7% | [11]; [18] 78% | [11]; at 50.0 µM 88.7%

OC(/C=C/c1ccccc1)(Cc1cc(-c2ccccc2)n[nH]1)c1ccccc1 (stereo unspecified)
active: [5]; [18] 97% | [5]; at 50.0 µM 98.6% | [6]; [18] 97% | [6]; at 50.0 µM 99.1% | [8]; [18] 97% | [8]; at 50.0 µM 97.8% | [10]; [18] 94% | [10]; at 50.0 µM 98.3% | [11]; [18] 98% | [11]; at 50.0 µM 99.2% | [15]; [18] 97% | [15]; at 50.0 µM 98.7%
inactive: [1]; at 1.2 µM 14% | [1]; at 3.7 µM 14% | [1]; at 11.0 µM 11% | [1]; at 33.0 µM 14% | [1]; at 100.0 µM 9% | [2]; at 1.2 µM 9% | [2]; at 3.7 µM 5% | [2]; at 11.0 µM 7% | [2]; at 33.0 µM 8% | [2]; at 100.0 µM 9% | [3]; at 1.2 µM 12% | [3]; at 3.7 µM 11% | [3]; at 11.0 µM 14% | [3]; at 33.0 µM 13% | [3]; at 100.0 µM 13% | [4]; at 1.2 µM 9% | [4]; at 3.7 µM 12% | [4]; at 11.0 µM 10% | [4]; at 33.0 µM 12% | [4]; at 100.0 µM 13% | [5]; at 1.2 µM 8% | [5]; at 3.7 µM 7% | [5]; [17] -3% | [5]; at 11.0 µM 4% | [5]; at 33.0 µM 11% | [5]; at 100.0 µM 8% | [6]; at 1.2 µM 9% | [6]; at 3.7 µM 11% | [6]; [17] 1% | [6]; at 11.0 µM 12% | [6]; at 33.0 µM 13% | [6]; at 100.0 µM 12% | [7]; at 1.2 µM 15% | [7]; at 3.7 µM 15% | [7]; at 11.0 µM 13% | [7]; at 33.0 µM 17% | [7]; at 100.0 µM 16% | [8]; [17] 17% | [9]; at 1.2 µM 23% | [9]; at 3.7 µM 24% | [9]; at 11.0 µM 24% | [9]; at 33.0 µM 26% | [9]; at 100.0 µM 24% | [10]; [17] -19% | [11]; at 1.2 µM 3% | [11]; at 3.7 µM 3% | [11]; [17] -10% | [11]; at 11.0 µM 2% | [11]; at 33.0 µM 7% | [11]; at 100.0 µM 6% | [12]; at 1.2 µM -11% | [12]; at 3.7 µM -8% | [12]; at 11.0 µM -15% | [12]; at 33.0 µM -8% | [12]; at 100.0 µM -14% | [13]; at 1.2 µM 10% | [13]; at 3.7 µM 12% | [13]; at 11.0 µM 12% | [13]; at 33.0 µM 13% | [13]; at 100.0 µM 14% | [14]; at 1.2 µM -9% | [14]; at 3.7 µM 6% | [14]; at 11.0 µM 4% | [14]; at 33.0 µM 9% | [14]; at 100.0 µM 1% | [15]; [17] 18% | [16]; at 1.2 µM 12% | [16]; at 3.7 µM 12% | [16]; at 11.0 µM 11% | [16]; at 33.0 µM 15% | [16]; at 100.0 µM 24%

CN(C)c1nc(=Nc2cccc(Cl)c2)ss1
active: [1]; at 11.0 µM 89% | [1]; at 33.0 µM 99% | [1]; at 100.0 µM 99% | [2]; at 33.0 µM 99% | [2]; at 100.0 µM 99% | [3]; at 11.0 µM 92% | [3]; at 33.0 µM 99% | [3]; at 100.0 µM 99% | [4]; at 11.0 µM 98% | [4]; at 33.0 µM 99% | [4]; at 100.0 µM 99% | [5]; [17] 75% | [5]; at 11.0 µM 89% | [5]; at 33.0 µM 99% | [5]; [18] 99% | [5]; at 50.0 µM 99.5% | [5]; at 100.0 µM 99%
inactive: [1]; at 1.2 µM 7% | [1]; at 3.7 µM 34% | [2]; at 1.2 µM 7% | [2]; at 3.7 µM 20% | [2]; at 11.0 µM 63% | [3]; at 1.2 µM 9% | [3]; at 3.7 µM 42% | [4]; at 1.2 µM 9% | [4]; at 3.7 µM 47% | [5]; at 1.2 µM 5% | [5]; at 3.7 µM 32% | [6]; at 1.2 µM 11% | [6]; at 3.7 µM 28%
